# The full list was thinned out, with hits kept by preference.
# p53 reactivator: qHTS assay for re-activators of p53 using a Luc reporter; H1299 p53-A138V BP100-luciferase reporter, luminescence, 24 h; 0.063% of 320,000 active; Potency, µM (doses to about 92.2 µM), for inactives: at the top dose activity change, positive = activation, usual class: activators; active = well fitted activation curve with a large enough effect; inconclusive = small, poorly fitted or top-dose-only effect; inactive = no such curve, though single readings can be large or run the other way; also: potency is read from the fitted curve at half-maximal effect; % of control where 0% means no effect; nearly all actives have a fitted effect of over 45% in size
#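 H1299 (p53-null), stable ts p53-A138V + BP100-Luc; 1000 cells/well, Opti-MEM/10% FBS; cpd 4 pt, 1:5; 24 h, 37 deg C, 5% CO2; detection reagent 10 min RT; luminescence.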
# MLL CXXC-DNA inh: qHTS Fluorescence Polarization Assay for Inhibitors of MLL CXXC domain - DNA interaction | MLL-CXXC / FITC-HOXA9 DNA fluorescence polarization | Histone-lysine N-methyltransferase 2A (Homo sapiens), Q03164 | Potency, µM (top dose mostly 115 µM), for the others: top-dose activity change, negative = inhibition, usual class: inhibitors | 0.037% of 290,000 active; active = well fitted inhibition curve with a large enough effect in the polarisation, with a control signal flat, not every such curve was filed as active; inconclusive = small, poorly fitted or top-dose-only effect, or effect the other way, or a change in a side signal; inactive = no such curve, though single readings can be large or run the other way; the % refers to the polarisation; also: potency is read from the fitted curve at half-maximal effect
#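 Fluorescence polarization: 7 uM MLL-CXXC (stock) preincubated 5 min with compounds, then 50 nM fluorescein-HOX-A9 DNA (stock) added; 30 min ambient. Buffer 50 mM Tris-HCl pH 7.5, 50 mM NaCl, 1 mM DTT, 0.05% BSA.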
# Menin-MLL FL inh: qHTS Assay for Inhibitors Targeting the Menin-MLL Interaction in MLL Related Leukemias: Competition With Fluorescein Labeled MLL-derived Peptide. FP activity change, % at 61.4 µM. AID 1766, 2009. 290,000 tested, under 10 active. Fluorescence polarization, fluorescein-MLL peptide displacement from menin; active = well fitted curve in the direction sought with a large enough effect in the polarisation, not every such curve was filed as active; inconclusive = small, poorly fitted or top-dose-only effect, or effect the other way, or a change in a side signal; inactive = no such curve, though single readings can be large or run the other way; the % refers to the polarisation; also: % of control where 0% means no effect
# ClpP mod: qHTS Assay for Activators of ClpP; purified B. subtilis ClpP, FRET peptide cleavage, 20 min; Potency, µM (titrated, usually from 57.5 µM), for inactives: at the top dose activity change, negative = active; 1.9% of 340,000 active; active = well fitted falling curve with a large enough effect; inconclusive = small, poorly fitted or top-dose-only effect; inactive = no such curve, though single readings can be large or run the other way; also: potency is read from the fitted curve at half-maximal effect; the source files actives as falling curves though it sought activators and does not explain the sign; nearly all actives have a fitted effect of over 65% in size
#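 Buffer: 100 mM Tris/HCl pH8, 100 mM KCl, 0.05% low protease BSA, 2.5% glycerol, 0.01% Tween-20. ClpP 10 microg/mL final; 20 min RT; delta FRET normalized to ADEP and DMSO controls.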
# Menin MLL FP TR: qHTS Assay for Inhibitors Targeting the Menin-MLL Interaction in MLL Related Leukemias: Competition With Texas Red Labeled MLL-derived Mutant Peptide. O00255. Menin + Texas Red MLL mutant peptide, fluorescence polarization. Potency, µM (series often up to 61.6 µM), without a hit: at the top dose FP activity change, negative = inhibition, usual class: inhibitors. 0.23% of 270,000 active. AID 1768, 2009; active = well fitted inhibition curve with a large enough effect in the polarisation, with a control signal flat, not every such curve was filed as active; inconclusive = small, poorly fitted or top-dose-only effect, or effect the other way, or a change in a side signal; inactive = no such curve, though single readings can be large or run the other way; the % refers to the polarisation; also: potency is read from the fitted curve at half-maximal effect; % of control where 0% means no effect
# Target sequence (O00255 whole entry, looked up): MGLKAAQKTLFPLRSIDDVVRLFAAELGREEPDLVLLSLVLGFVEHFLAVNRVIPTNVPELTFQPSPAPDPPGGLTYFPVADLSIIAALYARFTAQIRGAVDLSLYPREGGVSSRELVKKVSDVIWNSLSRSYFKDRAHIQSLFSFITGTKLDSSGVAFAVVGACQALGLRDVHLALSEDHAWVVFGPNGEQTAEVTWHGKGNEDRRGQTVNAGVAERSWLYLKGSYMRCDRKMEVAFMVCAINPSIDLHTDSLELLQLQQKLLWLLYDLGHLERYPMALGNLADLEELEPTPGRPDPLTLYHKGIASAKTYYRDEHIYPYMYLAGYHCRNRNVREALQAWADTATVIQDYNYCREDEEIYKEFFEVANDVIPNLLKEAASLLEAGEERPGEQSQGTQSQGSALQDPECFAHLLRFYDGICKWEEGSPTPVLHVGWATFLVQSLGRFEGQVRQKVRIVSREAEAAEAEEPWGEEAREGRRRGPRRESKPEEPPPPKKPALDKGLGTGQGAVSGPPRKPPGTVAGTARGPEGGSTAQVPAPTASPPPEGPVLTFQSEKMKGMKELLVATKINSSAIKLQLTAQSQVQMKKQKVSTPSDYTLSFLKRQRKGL
# An asterisk follows results filed as active; ? = inconclusive; . = not tested or not shown; [ ] = remark or other dose.
SMILES,p53 reactivator,MLL CXXC-DNA inh,Menin-MLL FL inh,ClpP mod,Menin MLL FP TR
CCOC(=O)c1sc2nc(C)c3c(c2c1N)CC(C)(C)OC3,-5.6%,8.4%,0.5,28.2µM*,-12.3%
C=COC(=O)CSc1nc(-c2cccs2)ccc1C#N,?,30.2%,17.8,28.2µM*,?
Nn1c(SCC(=O)N2CCCCC2)nnc1-c1ccncc1,-3.8%,1.4%,1.9,28.2µM*,0.4%
COc1ccccc1N1CCN(c2ncnc3c2nnn3C)CC1,.,.,.,0.6%,.
Cc1nc2ccc(NC(=O)c3ccccc3)cc2s1,9.2%,4.9%,-1.7,-2.6%,1.8%
O=C(Nc1ccc(F)cc1)N(CCCN1CCOCC1)Cc1cc2cc3c(cc2[nH]c1=O)OCCO3,2.7%,14.1%,0.7,25.1µM*,-13.9%
Cc1cc(NC(=O)c2ccccc2NS(=O)(=O)c2c(C)c(C)cc(C)c2C)no1,-11.5%,-1.8%,-0.3,28.2µM*,?
CCCc1c(C)c2ccccc2[nH]c1=O,-1.2%,-1.5%,6.1,-18.2%,5.9%
O=C(O)c1ccc(CN(c2ccccn2)S(=O)(=O)c2ccccc2)cc1,-2.9%,-7.1%,4.9,28.2µM*,3.1%
O=C(C[n+]1ccccc1Cl)c1ccc(F)cc1,.,.,.,-7.7%,.
c1ccc(-c2cc(-c3ccncc3)nc3ccc4ccccc4c23)cc1,-12.1%,6.7%,2.2,22.4µM*,-2.1%
COc1ccc(Nc2nc(N)c([N+](=O)[O-])c(N3CCOCC3)n2)cc1,-4.8%,-6.6%,0.2,-2.3%,.
CCCc1nc2oc(C(=O)OCC)c(N)c2c2c1COC(C)(C)C2,-5.1%,-2.6%,1.3,14.1µM*,-2.9%
O=C(CN1C(=O)/C(=C\c2ccc(F)cc2)Oc2ccccc21)N1CCN(c2ccccn2)CC1,-4.8%,8.4%,5.1,22.4µM*,-6.8%
COc1ccc2c(c1)[C@H]1[C@H](CO2)[C@H](c2ccccc2)[C@]2(C)C(=O)Nc3cc(Cl)ccc3C(=O)N12,3.8%,.,.,-9.8%,.
CCCCNC(=O)CCCN1C(=O)CCn2nc(-c3cccn3C)cc21,.,.,.,1.4%,.
COc1ccc(NS(=O)(=O)c2cc3[nH]c(=O)c(=O)[nH]c3cc2C)cc1Cl,.,.,.,-7.6%,.
CC(C)c1nc(NCC2CCCO2)c(C#N)c2c1COC(C)(C)C2 (stereo not given),2.1%,-4.3%,-0.7,28.2µM*,-11.3%
CCC(C)c1ccc(S(=O)(=O)N2CCN(C(=O)COc3ccc4c(C)cc(=O)oc4c3)CC2)cc1 (stereo not given),1.1%,-9.9%,-0.5,?,-2.9%
COc1ccc(CNC(=O)CCSc2nc(-c3ccc4c(c3)OCO4)cc(C(F)(F)F)n2)cc1,5.5%,0.9%,6.7,7.94µM*,7.2%
Cc1[nH]c(=S)c(C#N)c2c1CCCC2,-3.5%,16.8%,1.9,.,19.8%
O=C(CSc1nc2ccccc2n1Cc1cccc(C(F)(F)F)c1)NCc1ccccc1,.,.,.,2.6%,.
Cc1cccc(CNC(=O)CN2C(=O)CCn3nc(-c4cn(C)c5ccccc45)cc32)c1,.,.,.,-17.1%,.
COc1ccccc1/C=C/c1cnccn1,.,.,.,-13.9%,.
O=C(/C=C/c1ccc(O)cc1)OC[C@H]1O[C@@H](Oc2c(-c3ccc(O)cc3)oc3cc(O)cc(O)c3c2=O)[C@H](O)[C@@H](O)[C@@H]1O,.,.,2.6,.,17.3%
SMILES,p53 reactivator,MLL CXXC-DNA inh,Menin-MLL FL inh,ClpP mod,Menin MLL FP TR
CC(=O)c1sc2nc(CSc3nnnn3-c3ccccc3)[nH]c(=O)c2c1C,-0.7%,59.2%,?,1.4%,?
CC(C)C[C@@H](CN=[N+]=[N-])N1CCN(CCc2ccccc2)CCC1=O,.,.,.,-22.7%,.
CC(C)C1Cc2[nH]c(=O)c(C(=O)O)cc2CO1 (stereo not given),?,-1.0%,0.6,35.5µM*,3.9%
O=C(Cc1ccccc1)Nc1nnc(-c2cccc([N+](=O)[O-])c2)s1,8.8%,9.9%,1.8,31.6µM*,22.7%
CCCCN1CC[C@H]2C=CC[C@@H](C(=O)NC3CCCCC3)[C@H]2C1=O,.,.,.,2.8%,.
O=[N+]([O-])c1ccc(Oc2ccc(S(=O)(=O)Nc3ccccc3)cc2)cc1,1.5%,-4.1%,2.7,1.1%,?
CN(C)c1cc(N2CCOCC2)nc(C#N)n1,.,.,.,-1.2%,.
O=C(Nc1ccc(-c2nc3c(ccc4ccccc43)o2)cc1)c1ccco1,?,3.9%,-1.6,12.6µM*,?
CC(C)CNC(=O)c1ccccc1-c1ccccc1C(=O)O,-1.4%,9.3%,-2.5,-0.3%,-2.1%
CC1OC2(C)OC(=N)C1(C#N)C(C#N)(C#N)C2c1ccccc1 (stereo not given),4.2%,-7.4%,2.5,25.1µM*,-1.5%
Cc1ccc(NC(=O)c2cc3c(-c4ccccc4)nn(-c4ccccc4)c3s2)cc1,.,.,.,17.8µM*,.
CCOc1nc(-c2ccncc2)nc2ccccc12,4.8%,0.1%,2.7,-0.2%,?
NC(=S)Nc1cccc2cc3ccccc3cc12,?,4.9%,?,-6.3%,?
Cc1ccc(C)c(NC(=O)c2ccccc2NS(=O)(=O)c2cc([N+](=O)[O-])ccc2C)c1,0.3%,1.0%,2.1,-0.9%,?
Cc1ccc(Nc2nc(-c3ccc(S(=O)(=O)N4CCOCC4)cc3)cs2)cc1,.,.,.,12.6µM*,.
CCOC(=O)c1ccccc1NC(=O)c1c(-c2ccccc2)noc1C,.,.,.,-17.2%,.
CCc1ccc2[nH]c(=O)c(CN(CCN(C)C)C(=O)Nc3ccccc3OC)cc2c1,-29.9%,0.4%,0.0,28.2µM*,-9.1%
O=C(CN1CCC(n2nnc3cc(F)ccc32)CC1)Nc1ccc2c(c1)CCC2,-7.6%,13.8%,3.0,14.1µM*,-4.1%
N#Cc1ccc2c(c1)nc1ccccn12,-0.6%,0.4%,-0.2,.,-19.0%
Cc1cc(N2CCN(c3ccccc3Cl)CC2)n2cc(-c3ccccc3)nc2n1,-13.2%,16.1%,3.6,14.1µM*,11.5%
Cc1nn(-c2nc3ccccc3s2)c(N)c1-c1ccccc1,22.4µM*,21.3%,0.0,0.3%,-10.9%
COc1cccc(/C=c2/[nH]c(=O)/c(=C\c3cccc(OC)c3OC)[nH]c2=O)c1OC,.,.,.,-10.1%,.
CN(C)c1ncc2nc(-c3ccccc3)c(=O)n(CCC#N)c2n1,.,.,?,.,28.2µM*
Cc1ccc(-c2nc(C#N)c(NCc3ccco3)o2)cc1,?,0.5%,2.9,20µM*,7.3%
COc1ccc2cc(-c3cc(C(=O)O)c4ccccc4n3)ccc2c1,-9.0%,8.2%,-1.4,25.1µM*,.
COC(=O)C1=C(C(=O)OC)[C@@H]2N(C)c3ccc(OC)cc3[C@@]23C[C@@H](C(=O)OC)N(C(C)=O)C3=N1,.,.,1.1[11.7 µM],.,7.0%[11.7 µM]

# Source: PubChem
